# SARS 3CLpro inh: SARS-CoV 3CLpro protease inhibition | AID 1706 | recombinant SARS-CoV 3CLpro, quenched FRET peptide cleavage | inhibition, % at 6 µM | P0C6X7 | hit rate 0.14% among 290,000; in the data active means inhibition above about 12%
# SSB-PriA inh: inhibitors of Klebsiella pneumoniae PriA binding to SSB C-terminal tail; AlphaScreen SSBct-PriA binding, biotinylated peptide; inhibition, % at 33 µM; hit rate 0.6% among 430,000; AID 1272365; in the data active means inhibition mostly above about 37%, no sharp cut-off; inactive means mostly below about 20%;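 further: plate controls were negative control peptide for no effect and reference peptide for full effect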
# DUSP3 inh: blocks human VHR1 dual specificity phosphatase; hit rate 0.52% among 290,000; recombinant VHR phosphatase, pNPP absorbance; inhibition, % at 13.3 µM; AID 1654; in the data active means inhibition above about 50%
# Target sequence (P51452 whole entry, looked up): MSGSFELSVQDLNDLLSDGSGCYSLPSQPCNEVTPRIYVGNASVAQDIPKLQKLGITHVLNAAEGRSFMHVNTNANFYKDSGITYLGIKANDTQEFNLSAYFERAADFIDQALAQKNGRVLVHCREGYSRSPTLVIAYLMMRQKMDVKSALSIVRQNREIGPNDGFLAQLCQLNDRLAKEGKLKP
# BH1578 lux ind: inducers of Vibrio cholerae quorum light production without autoinducers; hit rate 0.16% among 350,000; activation, % at 18.7 µM; V. cholerae BH1578 lux reporter, luminescence, 6 h; in the data active means activation mostly above about 9.7%, no sharp cut-off
# CCHF vOTU inh-1: CCHFV vOTU protease inhibition | Pep-AMC fluorescence | inhibition, % at 11.5 µM | hit rate 0.55% among 370,000 | AID 651958; further: 0% = vehicle wells with enzyme and 100% = no enzyme wells
# TcdB GH inh: inhibitors of Clostridioides difficile toxin B glycohydrolase. P18177. TcdB glycohydrolase enzymatic assay, plate reader. inhibition, % at 9.99 µM. hit rate 0.24% among 350,000; in the data active means inhibition above about 10%
# CCHF vOTU inh-2: CCHFV vOTU protease inhibition, confirmation. AID 686976. hit rate 17% among 1,900. inhibition, % at 11.5 µM. shares compounds with CCHF vOTU inh-1. Recombinant CCHFV vOTU, Pep-AMC fluorescence
# The depositor's hits bear a star; i = inactive; x = no result shown; ! = not active in a repeat. A selection: hits, their analogues and other compounds. The true share with any hit is near 1.3%. Unless noted, no stated cut-off is given here; in the data, active means inhibition above about 30%; inactive means the rest.
SMILES,SARS 3CLpro inh,SSB-PriA inh,DUSP3 inh,BH1578 lux ind,CCHF vOTU inh-1,TcdB GH inh,CCHF vOTU inh-2
O=C1C=C(N2CC2)c2ccccc2C1=O,x,x,x,-4.5,105.0*,-1.4,92.0*
O=S(=O)(Nc1ccc2cn[nH]c2c1)c1ccc(C(F)(F)F)cc1,x,-15.9,x,-4.5,0.1,2.2,x
O=C(c1ccc(C(F)(F)F)cc1)N1CCC(=O)N([C@H](COCc2ccc(Cl)cc2)Cc2ccccc2)CC1,x,x,x,x,32.0*,-3.2,6.8
COC(=O)/C(=C/Nc1ccc(O)cc1)[N+](=O)[O-],1.8,x,24.0,i,93.4*,x,-6.7
Cc1cc(NC(=O)C(=O)NCCN2CCN(c3ccccc3)CC2)c2ccccc2n1,x,-6.0,x,x,x,x,x
CC1=Nc2ccccc2/C1=C/c1sc(=S)n(-c2cccc(C(=O)O)c2)c1O,-6.2,x,-6.0,-2.8,36.3*,2.7,25.8
O=C(NC1CCc2ccccc21)c1cc(COc2ccc(F)cc2F)on1 (stereo unspecified),7.6,-12.2,22.0,-0.7,35.1*,-1.6,-16.0
Cc1cc(=O)n(C2CCS(=O)(=O)C2)[nH]1 (stereo unspecified),-2.2,-1.4,11.1,-0.4,57.4*,-5.4,-18.0
COc1ccc(NC(=O)Nc2ccc(O)c3ccccc23)cc1,x,-13.3,x,x,82.1*,-3.7,-17.1
CC/C(=N\Nc1ccnc2cc(Cl)ccc12)c1ccc(O)cc1,-1.0,x,-8.1,i,8.5,0.8,x
CCN1CCN(c2ccc(S(=O)(=O)N3CCOCC3)cc2NC(=O)c2ccc(C(F)(F)F)cc2)CC1,x,-12.9,x,-2.3,34.5*,4.0,-11.9
CC(NC(=O)C(C)N1c2cccc3cccc(c23)S1(=O)=O)c1ccccc1 (stereo unspecified),4.7,-1.7,-8.1,-0.3,31.7*,-0.3,-18.1
CCOc1ccc(NC(=O)Cn2nc(C3CCCN(S(C)(=O)=O)C3)n(C)c2=O)cc1 (stereo unspecified),x,6.0,x,x,x,x,x
O=C1CCCC/C1=C\Nc1ccc(O)cc1,2.7,x,9.9,-0.2,35.4*,9.5,2.2
COc1ccc(C)cc1S(=O)(=O)N1CCN(Cc2nc(-c3cccs3)cs2)CC1,x,-1.0,x,x,x,x,x
O=C(CSc1nnc(-c2ccncc2)n1-c1ccccc1)Nc1ncccn1,x,-1.0,x,x,x,x,x
O=C(CCC(=O)N1CCSc2ccccc21)Nc1ccc(F)cc1,-0.5,1.0,-10.2,-0.2,-0.3,3.3,x
Cc1cc(NC(=O)c2ncc(-c3ccccc3)o2)on1,x,-9.0,x,x,x,x,x
O=C(Nc1nc(-c2ccccc2)cs1)c1cccc2c1-c1ccccc1C2=O,x,-9.0,x,x,x,x,x
COC1=CC(=O)c2c(ccc3ncnc(N)c23)C1=O,x,1.2,x,i,110.0*,1.1,108.3*
Clc1cccc(-c2ccc(/C=N/n3cnnc3)o2)c1Cl,-4.7,x,13.2,x,-1.0,0.8,x
CCN(CC)Cc1cc(C(=O)O)c(-c2ccccc2)o1,3.3,-0.7,4.8,-5.5,-0.8,1.4,x
NC(=O)C1CCN(C2=C(Cl)C(=O)c3ccccc3C2=O)CC1,6.5,-19.2,4.8,-0.2,57.7*,x,82.9*
COc1ccccc1NC(=O)COC(=O)C1CCCC1,x,-19.2,x,i,-10.7,0.8,x
Cc1ccc(S(=O)(=O)Nc2ccc(Nc3nccn4c(-c5cccc(OC(F)(F)F)c5)cnc34)cc2)cc1,x,x,x,-0.9,29.9*,-1.6,-4.8
SMILES,SARS 3CLpro inh,SSB-PriA inh,DUSP3 inh,BH1578 lux ind,CCHF vOTU inh-1,TcdB GH inh,CCHF vOTU inh-2
COc1ccccc1NC(=O)c1ccc(NC(=O)CN2CCCCC2)cc1,x,-6.3,x,3.4,23.6,0.4,x
C=CCN1C(=O)/C(=C/c2ccc(OC(C)=O)c(OCC)c2[N+](=O)[O-])SC1=S,-1.8,47.3,33.4,-0.4,30.2*,0.0,82.0*
O=C(c1ccco1)N1CCN(C(=O)c2ccc(CS(=O)c3ccc(Cl)cc3)o2)CC1 (stereo unspecified),0.7,3.2,14.9,i,39.3*,0.3,-8.3
CC1=C(SCc2ccccc2)C(=O)c2ccccc2C1=O,x,4.0,x,0.1,103.6*,0.1,86.6*
Cc1cc(C(=O)CSc2nncs2)c(C)n1Cc1ccco1,3.9,10.1,-15.2,-0.5,-3.9,0.5,x
CC(C)=CCC1=C(OCC(=O)O)C(=O)c2ccccc2C1=O,2.5,-8.3,15.2,i,110.4*,-10.1,85.1*
Cc1cc(C)c(S(=O)(=O)N2CCN(C(=O)c3cc(=O)[nH]c4ccccc34)CC2)c(C)c1,x,4.9,x,-2.1,-7.2,1.8,x
COc1cccc(C(c2c(C)[nH]n(-c3ccccc3)c2=O)c2c(C)[nH]n(-c3ccccc3)c2=O)c1OC,1.6,17.9,4.7,i,56.3*,x,-7.7
O=C1C(Cc2ccccc2)Nc2ncnc(N3CCOCC3)c2N1Cc1ccc(Cl)cc1 (stereo unspecified),x,9.8,x,3.2,30.8*!,-1.1,-18.4
Cc1cccc(/C=N/NC(=O)C(C)Nc2cccc3ccccc23)n1 (stereo unspecified),-16.5,x,30.3,i,114.9*,x,-19.4
O=C(c1cc2ccccc2cc1O)N1CCN(c2cccc(Cl)c2)CC1,x,10.6,x,-0.3,0.8,4.2,x
C=CCC[C@@H](Cc1ccc(F)cc1)C(=O)OC[C@@H](NC(=O)[C@@H](CC=C)CC(=O)N(CCO)Cc1ccccc1)c1ccccc1,x,-8.0,x,-0.7,34.5*,-5.6,4.0
O=c1c(-c2nc(-c3ccncc3)no2)cccn1CCOc1ccc(F)cc1,x,-6.0,x,x,x,x,x
Cc1cc(C(=O)NCCc2nc(-c3ccco3)cn2C)c(C)o1,x,-1.0,x,x,x,x,x
CCc1ccc(CN(C)C(=O)c2cc(COc3cc(C)c(Cl)c(C)c3)on2)nc1,5.3,-6.2,-6.0,-0.2,30.1*,1.2,-5.6
CC(C)(C)OC(=O)NCc1ccc(NC(=O)c2nc[nH]c2C(=O)N[C@@H](Cc2ccccc2)C(=O)OCc2ccccc2)cc1,x,-6.7,-4.7,-2.2,16.1,-0.2,x
Cc1cc(OCc2cc(C(=O)N(C)Cc3nonc3C)no2)cc(C)c1Cl,4.0,-19.1,-9.7,-0.2,31.2*,3.1,1.3
CC1C(=O)NCCN1C(=O)c1ccccc1Cl (stereo unspecified),x,-12.0,x,x,x,x,x
Nc1ccc(N(CCO)CCO)cc1,3.7,10.7,20.9,-0.3,57.4*,-8.7,26.8
Cc1c(N=C2C=CC(=O)c3ccccc32)c(=O)n(-c2ccccc2)n1C,-0.8,-1.4,10.8,-0.3,90.4*,-3.6,-6.1
COc1cc(CCc2ccccc2)c(C(=O)O)c(O)c1C/C=C(/C)CCC=C(C)C,x,-3.4,x,-0.4,35.7*,-0.3,46.7*
COC(=O)N1CCC(CNC(=O)c2ccsc2)CC1,x,-8.0,x,x,x,x,x
CCOCC(=O)NC1CCC(Oc2ccccn2)CC1 (stereo unspecified),x,-7.0,x,x,x,x,x
CCn1nc(NC(=O)C(C)(C)C)c2cc3cccc(C)c3nc21,-3.2,-47.2,5.2,i,-7.4,0.1,x
O=C(Nc1nc(-c2cc(Cl)sc2Cl)cs1)c1cccs1,-4.1,-15.0,4.8,i,13.3,x,x
